Laboratory results: PubChem BioAssay (NCI)
This is part of a sample that, as a whole, favours compounds with a hit. Of some 79,000 tested, about 15% had one in any assay. Unmarked numbers belong to inactive results. Calls of active or inactive are those of the source. Cut-off read from the data, not from the text of the source: active = growth inhibition above about 70%; inactive = the rest.

How the values were obtained:
[1] = NCI Yeast Anticancer Drug Screen. Data for the rad50 strain (AID 155);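 note: 0% = growth of vehicle-only cultures of the same strain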; conditions: S. cerevisiae rad50 strain growth inhibition; at 50.0 µM; active compounds read high
In short: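 Readout: growth inhibition relative to vehicle-treated cultures. Compound exposure was carried out in a genetically defined yeast strain deficient in DNA damage repair.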

[2] = NCI Yeast Anticancer Drug Screen. Data for the mec2-1 strain (AID 157); conditions: S. cerevisiae mec2-1 strain, at 50.0 µM, active compounds read high
In short: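 Mutant yeast (mec2-1) grown with compound; growth inhibition relative to vehicle control reported.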

[3] = NCI Yeast Anticancer Drug Screen. Data for the sgs1 mgt1 strain (AID 161);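 note: 0% = growth of cultures given vehicle only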; conditions: S. cerevisiae sgs1 mgt1 strain, at 50.0 µM, active compounds read high
In short: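 Yeast cells carrying a defined DNA-repair defect were exposed to test compounds. Growth inhibition was measured relative to vehicle-treated controls.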

[4] = NCI Yeast Anticancer Drug Screen. Data for the cln2 rad14 strain (AID 165);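 note: 0% = growth equal to vehicle treated cultures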; conditions: S. cerevisiae cln2 rad14 strain, at 50.0 µM, active compounds read high
In short: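 Readout is yeast growth inhibition versus vehicle-treated controls, using a strain with cln2 and rad14 alterations exposed to compound.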

[5] = NCI Yeast Anticancer Drug Screen. Data for the bub3 strain (AID 167); conditions: S. cerevisiae bub3 mutant strain, at 50.0 µM, active compounds read high
In short: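 Readout: yeast growth inhibition, expressed relative to vehicle-only wells. The test organism is a mutant strain from a panel with lesions in DNA repair or checkpoint genes.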

[6] = NCI Yeast Anticancer Drug Screen. Data for the mlh1 rad18 strain (AID 175); conditions: S. cerevisiae mlh1 rad18 strain growth inhibition; at 50.0 µM; active compounds read high
In short: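 Genetically defined yeast (DNA repair-deficient) exposed to compounds; growth inhibition determined relative to vehicle.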

Structure (SMILES) | growth inhibition [1] | growth inhibition [2] | growth inhibition [3] | growth inhibition [4] | growth inhibition [5] | growth inhibition [6]
COc1ccc(CCc2nccn2C)cc1OC | -69.3% | -54.9% | -34.7% | -16.4% | -7.95% | -32.2%
COc1cccc2c1CCC(=O)C2 | -31.7% | -44.8% | -35.1% | 8% | -44.8% | -18.3%
COc1cccc(N)c1 | 4.6% | -11.8% | -6.65% | -2.75% | -4.95% | -10.2%
COC(=O)C1(C2(C(=O)OC)NC(C)=C(c3ccccc3)C(=O)O2)NC(C)=C(c2ccccc2)C(=O)O1 (stereo unspecified) | 15.2% | -7.3% | -6.95% | 8.3% | -5.15% | 15%
CCOC(=O)C(C)(C)Oc1ccc2c(-c3ccccc3)cc(=O)oc2c1 | -9.15% | -8.4% | 0.15% | -13.1% | -19.8% | -25.6%
COc1ccc(C(CN(C)C(C)C)OC(=O)C(c2ccccc2)c2ccccc2)cc1OC (stereo unspecified) | -14.1% | -6.85% | -12.6% | -8.25% | 1.25% | -17.5%
C=CCNCC(O)C(F)(F)C(F)(F)C(F)(F)C(F)(F)C(F)(F)C(F)(F)F (stereo unspecified) | 22.5% | 28.9% | 32.1% | -6.9% | 7.55% | 27.6%
O=C(O)/C=C/C(=O)Nc1ccc2c(c1)-c1ccccc1C2=O | 15.9% | 14.4% | 17.9% | 5.25% | 5.15% | 16.6%
CCC(O)(c1ccccc1)C(OC)c1ccccc1 (stereo unspecified) | 15.3% | 5.35% | 14.5% | 7.25% | -0.35% | 21.1%
CCCCCCCCCCCCCCCCOc1ccc(S(=O)(=O)NC(C)(C)C)cc1[N+](=O)[O-] | 8.7% | -17.4% | 7.85% | -1.6% | 20.6% | 18.9%
Fc1ccc(-c2cc(-c3cccs3)cc(-c3ccccc3)n2)cc1 | 8.6% | -9.45% | 21.2% | 8.55% | 20.8% | 11.1%
Cc1cc(/C=C2\SC(=S)NC2=O)cc(C)c1O | 1.65% | 0.8% | 24.6% | 13.1% | 22.8% | 13.7%
O=C1NC(=S)S/C1=C\c1ccncc1 | 12.4% | -7.4% | -10.4% | 0.9% | 0.05% | -19.1%
CCCC1CC(=O)NC(=O)C1C(=O)OC(C)(C)C (stereo unspecified) | -13.1% | -0.2% | -8.65% | 11% | 9.85% | -47.4%
O=C1NN=C(C(O)c2ccccc2)C1(O)c1ccccc1 (stereo unspecified) | 8.3% | -6.25% | -0.65% | 0.2% | 2.5% | 17.8%
CC(=O)c1ccc(OCc2ccccc2)c(OCc2ccccc2)c1 | 2.45% | 0.8% | 22.8% | 10.9% | 22.1% | 11.2%
NC(=O)C(C1=CCCCC1)c1ccccc1 (stereo unspecified) | 3.25% | -1.3% | 2.1% | 3.15% | 1.95% | 0.9%
CC(=O)CC(C)=NCCN=C(C)CC(C)=O.[Cu] | 86.2% (active) | 64.2% | 75.7% (active) | 84.4% (active) | 71.8% (active) | 82% (active)
O=c1[nH]c(NCc2ccncc2)nc2nc[nH]c12 | 10.2% | -3.8% | -14.8% | 3.1% | -21.1% | -52%
CCOc1c(Cc2ccccc2)c(=O)n2c3ccccc3n(CC)c2c1C#N | -4.75% | -6.05% | 0.25% | -11.8% | -29.9% | -10.8%
Cc1ccc(S/C=C/C(=O)Nc2ccccc2)cc1 | -10.8% | 13.4% | 7.1% | 43.1% | 2.85% | 5.6%

Structure (SMILES) | growth inhibition [1] | growth inhibition [2] | growth inhibition [3] | growth inhibition [4] | growth inhibition [5] | growth inhibition [6]
CCOC(=O)[C@H](Cc1ccccc1)NC(=O)c1nc[nH]c1[N+](=O)[O-] | -10.1% | -9.25% | -31.1% | 5.6% | 1.2% | -34%
O=C1C2CSCN2C(=O)C2CSCN12 (stereo unspecified) | 5% | 4.45% | 5.7% | 12.1% | 8.8% | 4.5%
O=C1c2ccccc2-c2ccc(N3C(=O)C=CC3=O)cc21 | 98.6% (active) | 98.6% (active) | 98.8% (active) | 56.2% | 92.4% (active) | 92.2% (active)
CCN(CC)CCOCC1CCCN2CCCCC12 (stereo unspecified) | -9.5% | -9.8% | -1.75% | 5.75% | 16.1% | -50.1%
Cc1c2ccnc(C#N)c2c(C)c2c1[nH]c1ccccc12 | -19.8% | 3% | -16.9% | -13.3% | 12.8% | 7.5%
COc1ccc(C2(C(OC)OC)NC(=O)N(Cc3ccccc3)C2=O)cc1 (stereo unspecified) | 2.7% | -10.6% | -4.5% | -49.4% | -11.8% | -10.3%
CN(C)c1ccc(N=Cc2ccc(O)cc2)cc1 | 10.9% | 0.55% | -4.6% | 2% | 2.9% | 7%
O=C(O)C1CCCCN1/N=C/c1ccccc1 (stereo unspecified) | 15.8% | 6.8% | -1.65% | -13.6% | -30.8% | 21.9%
N#Cc1ccccc1N=Nc1nc(N)c(C(N)=O)[nH]1 | 22.2% | 13.7% | 11.2% | -5.05% | 4.7% | 10.2%
OC1CC2CCCCC2CC1Cl (stereo unspecified) | 6.15% | 1.35% | 0.7% | -16.6% | -19.1% | 5.5%
O=C1CCC=Cc2c(O)ccc(O)c21 | 8.65% | -5.25% | 17.8% | 0.55% | -1.1% | 27.9%
COc1ccc(C(c2cc3c(cc2O)OCO3)N2CCN(C(c3ccc(OC)cc3)c3cc4c(cc3O)OCO4)CC2)cc1 (stereo unspecified) | 17.1% | 0% | 5.05% | 15.1% | -1.65% | 19.8%
N/N=C(/Cc1ccccc1)NNO | 30.4% | 13.8% | 27.1% | 22.4% | 12.8% | 22.2%
CCCCNC[C@@H](O)[C@H](O)COS(C)(=O)=O | 0.4% | -11.7% | -8.65% | -24.1% | -13.7% | -7.05%
OCC1OC(n2cc(I)c3c(Cl)ncnc32)C(O)C1O (stereo unspecified) | 0.7% | -15.4% | -4.05% | -36.8% | 1.6% | 3.95%
N/N=C1/CCCc2nonc21 | -19.7% | -17.1% | -29.4% | -22.2% | -25.4% | -48.4%
CC1=NN(c2ccccc2C)C(=O)C1 | 2.05% | -27.8% | -5.1% | -2.6% | -27.9% | 8.1%
Cc1nc(C)c(N2CCN(C(=O)NC(CCC(=O)O)C(=O)O)CC2)c(=O)[nH]1 (stereo unspecified) | -80.7% | 8.95% | -28.3% | 18.4% | -1.25% | -40.6%
O=C(CSc1c2ccccc2nc2ccccc12)Nc1ccccc1-c1ccccc1NC(=O)CSc1c2ccccc2nc2ccccc12 | 27.4% | 9.75% | 18.6% | 6.9% | 19% | 34.5%
CCOC(=O)c1ccc(N=C(N)N)cc1 | 23% | 9.85% | 19.8% | 11% | 17.2% | 19.6%
